# MEP2-GFP yeast: modulators of MEP2-GFP levels in yeast, primary screen, S. cerevisiae, multiplex flow cytometry, MLPCN library. S. cerevisiae MEP2-GFP strain, 3 h; 100% = DMSO control level. GFP response vs DMSO, % at 10 µM. 0.51% of 330,000 active;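 active means GFP response versus DMSO above a set limit, roughly screen mean plus 3 SD, cut at about 180% in these data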;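 further: median GFP fluorescence of the barcode-gated MEP2-GFP cells per well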
# CIT2 TOR yeast: modulators of CIT2-GFP expression in yeast, primary screen, S. cerevisiae, GFP fusion, multiplex flow cytometry, MLPCN library | AID 2029, 2009 | 0.065% of 320,000 active | S. cerevisiae CIT2-GFP strain, 3 h; 100 means same as DMSO wells | GFP response vs DMSO, % at 10 µM;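 active means GFP response relative to DMSO above a set limit, near the screen mean plus 3 SD, cut at about 150% in these data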;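 further: ratio of well median GFP fluorescence to mean of DMSO wells on the plate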
# AGP1 TOR yeast: modulators of AGP1-GFP expression in yeast TOR pathway, primary screen, cell-based, multiplex flow cytometry, S. cerevisiae, MLPCN library; 3 h; GFP as percent of DMSO wells; GFP response vs DMSO, % at 10 µM; 0.02% of 320,000 active; AID 2066, 2009;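 active means GFP response relative to DMSO above a set limit, near screen average plus 3 SD, cut at about 150% in these data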;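 further: median GFP channel fluorescence of the gated AGP1 strain per well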
# LAP4 TOR yeast: modulators of LAP4-GFP expression in yeast, primary screen, S. cerevisiae, multiplex flow cytometry, MLPCN library | 0.34% of 320,000 active | 3 h; median GFP as percent of DMSO wells | GFP response vs DMSO, % at 10 µM | AID 2023, 2009;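 active means GFP response vs DMSO above a set limit, about the screen mean plus 3 SD, cut at about 150% in these data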
# RPL19A-GFP yeast: RPL19A-GFP expression modulators in yeast, primary screen, cell-based, S. cerevisiae, multiplex flow cytometry, MLPCN | percent response vs DMSO, % at 10 µM | 0.3% of 330,000 active | S. cerevisiae RPL19A-GFP strain, 3 h; active compounds read low;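 active means percent response vs DMSO below 50%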;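 further: median channel GFP fluorescence of the barcoded RPL19A-GFP strain; ratio of sample median GFP to plate DMSO average so 100% = DMSO; lower means less RPL19A-GFP as with rapamycin TOR inhibition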
# LAP4-GFP pick2: LAP4-GFP expression modulators in yeast, confirmation, cell-based, second cherry pick, flow cytometry; GFP response vs DMSO, % at 10 µM; S. cerevisiae LAP4-GFP strain, 3 h; 20% of 590 active; shares compounds with LAP4 TOR yeast;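 active means GFP signal as percent of the solvent control above about 150%, meaning raised reporter expression, limit read from the data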;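 further: ratio of well median GFP fluorescence to plate DMSO mean so 100% = DMSO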
# MEP2-GFP pick2: modulators of MEP2-GFP levels in yeast, confirmation, S. cerevisiae, flow cytometry GFP, second cherry picks | shares compounds with LAP4 TOR yeast | S. cerevisiae MEP2-GFP strain, 3 h | GFP response vs DMSO, % at 10 µM | 10% of 590 active | AID 2622, 2010;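 active means GFP signal above 150% of the solvent control wells, that is a rise of more than half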;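 further: median channel GFP fluorescence of all gated yeast cells per well; ratio of median GFP to plate DMSO average so 100% = DMSO level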
# RPL19A-GFP pick2: RPL19A-GFP modulators in TOR pathway yeast, confirmation, cell-based, S. cerevisiae, flow cytometry, second cherry pick; S. cerevisiae RPL19A-GFP strain, 3 h; active compounds read low; 100% means same as DMSO wells; 3% of 590 active; shares compounds with LAP4 TOR yeast; AID 2623, 2010; GFP response vs DMSO, % at 10 µM;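 active means under 65% GFP response relative to DMSO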;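 further: median GFP channel fluorescence per well over the all cells gate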
# CIT2 GFP CP2: modulators of CIT2-GFP expression in yeast, confirmation, flow cytometry, second cherry pick, single plex; shares compounds with LAP4 TOR yeast; S. cerevisiae CIT2-GFP strain, 3 h; DMSO control wells read 100%; GFP response vs DMSO, % at 10 µM; 8% of 590 active;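 active means GFP response vs DMSO above about 150%, limit read from the data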;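 further: median green fluorescence per well over all gated yeast cells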
# AGP1-GFP pick2: AGP1-GFP expression modulators, hit retest, confirmation, cell-based, flow cytometry, S. cerevisiae, cherry pick set 2; shares compounds with LAP4 TOR yeast; S. cerevisiae AGP1-GFP strain, 3 h; percent response vs DMSO, % at 10 µM; 590 tested, under 10 active;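 active means over 150 percent of DMSO response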;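 further: median GFP channel fluorescence over all cells without mother daughter split; sample median GFP divided by mean DMSO control so 100% equals DMSO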
# Yeast autofluor: compound autofluorescence in yeast s288c, dose response, artefact control for yeast TOR pathway GFP screen, s288c strain. AID 2757, 2010. shares compounds with LAP4 TOR yeast. S. cerevisiae s288c, 520 nm autofluorescence, flow cytometry, 3 h; active compounds read high; zero means same as solvent-only cells. fluorescence change (kMESF span) at 33 µM. 610 tested, under 10 active;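 active means fluorescence span over the dose series, or activity score, above about 33, limit read from the data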
# An asterisk follows results filed as active; nt = not tested or not shown. This is a sample that favours compounds with a hit; in the whole collection about 0.89% have one here.
SMILES,MEP2-GFP yeast,CIT2 TOR yeast,AGP1 TOR yeast,LAP4 TOR yeast,RPL19A-GFP yeast,LAP4-GFP pick2,MEP2-GFP pick2,RPL19A-GFP pick2,CIT2 GFP CP2,AGP1-GFP pick2,others
CC(=O)Oc1ccc(/C=c2\sc3ncnn3c2=O)cc1,91,99,85,153*,102,nt,nt,nt,nt,nt,Yeast autofluor=0.5
Cc1ccc(SCCOCCN2CCc3ccccc3C2)cc1,103,96,93,94,96,nt,nt,nt,nt,nt,
COc1ccc(NC2CCCN(C(=O)c3csc(C)n3)C2)cc1 (stereo not given),81,113,91,68,96,nt,nt,nt,nt,nt,
C#CCOCCOCCOCCNc1nc(N2CCN(C(=O)CCCCCCCCCCNC(=O)[C@@H](CCSC)n3cc(CCO)nn3)CC2)nc(N2CCN(C(=O)CCCCCCCCCCNC(=O)[C@H](CCCN=C(N)N)n3cc(C[C@@H](C)CC)nn3)CC2)n1,93,85,82,152*,83,119,140,96,117,108,
CCNS(=O)(=O)c1ccc(CCC(=O)N2CCN(Cc3ccccc3)CC2)cc1,102,105,97,95,101,nt,nt,nt,nt,nt,
O=C(N=Nc1c(O)[nH]c2ccc(Br)cc12)c1cc(-c2cccc3ccccc23)n[nH]1,103,101,102,111,101,nt,nt,nt,nt,nt,
CC(C)N(Cc1ccccc1)C(=S)NC1CCCCC1,100,95,98,101,102,nt,nt,nt,nt,nt,
CCN1CCN(C(CNS(=O)(=O)c2ccc(F)cc2)c2cccnc2)CC1 (stereo not given),108,154*,104,96,99,97,98,98,108,100,
COc1cc(/C=C/c2ccc3c(Br)cc(Br)c(O)c3n2)ccc1O,109,88,84,164*,94,nt,nt,nt,nt,nt,Yeast autofluor=3.6
Cc1cc(C)c2c(C)[nH]nc2n1,101,98,109,110,100,nt,nt,nt,nt,nt,
CCc1cc(C(=O)Nc2nc(-c3ccccn3)cs2)sc1C,99,78,70,208*,88,156*,114,103,111,91,Yeast autofluor=0.5
CCCCCCC1CC(C)(C(=O)CNc2nncs2)OC1=O (stereo not given),102,92,95,100,100,nt,nt,nt,nt,nt,
O=C(/C=C/c1ccc(Br)cc1)NC(=S)NNC(=O)c1ccco1,110,138,85,146,100,133,133,100,114,82,Yeast autofluor=1.1
c1ccc(-c2c3ccccc3nc3[nH]c4ccccc4c23)cc1,86,85,74,150,90,nt,nt,nt,nt,nt,
COc1ccc(OC)c(-c2csc(NC(=O)C3CSC4(C)CCC(=O)N34)n2)c1 (stereo not given),95,87,96,105,99,nt,nt,nt,nt,nt,
CCCCNC(=O)O[C@H]1C[C@@H]2CCN3C(=O)CCC(C)(C)[C@H](C1)[C@H]23,102,114,100,136,109,nt,nt,nt,nt,nt,
